# Compound activity (PubChem BioAssay)
# Hits are enriched below; roughly 4.7% of the tested compounds scored in any of these assays.
# TRHR PAM – allosterically enhances the human TRH receptor | AID 493056 | 0.66% of 360,000 active | enhancement, % at 2 µM | TRHR cells, fluo-8 calcium fluorescence, EC20 TRH enhancement | P34981; in the data active means enhancement above about 30%; further: 0% is about no effect
#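 TRHR-expressing cells loaded with fluo-8 calcium dye were read kinetically (ex 480/em 530) during compound addition, then stimulated with an EC20 of TRH (10 nM final). Enhancement of the Gq-mediated intracellular calcium response was scored.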
# D1 antag – human D1 dopamine receptor antagonism; activity change, negative = inhibition, % at 10 µM; HEK293 TREx D1 cells, calcium flux, dopamine EC80; active compounds read low; AID 504652; 3.2% of 360,000 active; in the data active means activity change below about -30%; further: on the % scale 0 is the no-effect control and ±100 the full control effect
# Target sequence (P21728 whole entry, looked up): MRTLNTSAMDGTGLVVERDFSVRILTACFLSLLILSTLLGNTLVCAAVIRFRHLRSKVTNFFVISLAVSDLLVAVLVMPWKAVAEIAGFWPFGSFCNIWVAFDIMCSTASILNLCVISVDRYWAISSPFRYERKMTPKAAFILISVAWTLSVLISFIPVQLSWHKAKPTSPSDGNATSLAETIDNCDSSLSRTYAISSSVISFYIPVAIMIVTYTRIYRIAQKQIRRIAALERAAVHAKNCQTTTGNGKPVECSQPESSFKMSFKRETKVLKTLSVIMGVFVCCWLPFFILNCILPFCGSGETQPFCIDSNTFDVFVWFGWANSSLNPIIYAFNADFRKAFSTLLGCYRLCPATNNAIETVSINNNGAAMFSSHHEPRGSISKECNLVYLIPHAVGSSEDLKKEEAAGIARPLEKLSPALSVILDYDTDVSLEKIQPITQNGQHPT
#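 HEK293 T-REx cells expressing inducible, force-coupled D1 receptor; no-wash Ca dye, 30–90 min RT. Cmpd → 180 s read at 1 Hz → EC80 DA → 180 s read.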
# TRHR ag – agonists of human TRH receptor; P34981; TRHR cells, calcium flux fluo-8, FDSS agonist mode; activation, % at 2 µM; 0.18% of 360,000 active; further: 0% is about no effect
#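 TRHR-expressing cells loaded with fluo-8 calcium dye; 23 nL library compound pin-transferred, kinetic FDSS fluorescence (Ex 480/Em 530) recorded about 180 s for agonist-induced calcium release, before a 10 nM TRH EC20 addition for potentiator mode.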
# D1 agonist – agonists of human D1 dopamine receptor. P21728. HEK293 T-REx D1 cells, calcium flux, agonist mode. activation, % at 2 µM. 1% of 360,000 active. AID 504660; further: 0% is about no effect
#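 Agonism was scored from calcium flux recorded over 180 s (1 read/s) after pintool compound addition, following a 10-cycle baseline. Cells were inducible force-coupled HEK293 TREx D1, plated overnight at 30 C and loaded with no-wash calcium dye.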
# D1 potentiator – human D1 dopamine receptor positive modulation | P21728 | HEK293 TREx D1 cells, calcium flux, dopamine EC20 potentiation | potentiation, % at 10 µM | 0.036% of 360,000 active | AID 504651; in the data active means potentiation above about 30%; further: 0% is about no effect
# The depositor's hits bear a star; nt = no result given. Unless noted, no stated cut-off is given here; in the data, active means activation above about 30%; inactive means the rest.
SMILES,TRHR PAM,D1 antag,TRHR ag,D1 agonist,D1 potentiator
CC(C)(C)c1ccc(C(=O)NNc2ncnc3c2cnn3-c2ccccc2)cc1,2,1,0,-1,-1
Cc1ccc(C)c(NC(=O)Cn2nc(-c3ccccc3)nc2-c2ccccc2)c1,7,-33*,0,-1,-1
CCc1ccc(O)c(CNCCNCc2cc(CC)ccc2O)c1,9,-9,0,31*,-2
CCn1c(SCC(=O)N(C)CC(=O)Nc2ccc(OC)cc2)nnc1-c1ccco1,38*,-24,-1,1,1
CCN(CC)c1ccc2cc(/C(N)=N/NC(=O)c3cccs3)c(=O)oc2c1,-4,-11,25,30*,3
COc1ccc(CNCc2c(C(=O)O)n(Cc3ccc(F)cc3)c3cc(C)ccc23)cc1OC,2,13,0,0,-3
O=C(NC(NNc1ccc([N+](=O)[O-])cc1)(C(F)(F)F)C(F)(F)F)c1ccc(F)cc1,-3,-17,2,27,-12
CCOC(=O)c1c(-c2ccc(C)cc2)csc1NC(=O)c1cc(=O)c2cc(C)c(C)cc2o1,15,-25,-1,2,2
CCOC(=O)c1sc(NC(=O)Nc2ccccc2Cl)cc1C,3,-39*,1,15,-6
COc1cccc(/C=N/n2c(SC)nnc2-c2ccccc2)c1O,5,-1,5,30*,-2
Cc1ccc(S(=O)(=O)NCc2ccc(C(=O)NCCCN3CCC(Cc4ccccc4)CC3)cc2)cc1,5,-83*,0,30,-15
c1ccc(-c2ccccc2OCCN2CCCC2)cc1,3,-19,1,7,-12
CC(C)Cn1c(=O)c2ccccc2n2c(CCC(=O)NCc3ccccc3Cl)nnc12,-9,0,0,-1,-5
O=C(/C=C/c1cn(CC(O)CN2CCCCCC2)c2ccccc12)c1ccccc1 (centres undefined),-2,-5,5,54*,-5
O=C(COC(=O)COc1ccc(Cl)cc1)NC1CCCCC1,-1,14,1,0,-4
Cc1ccc(C(C)C)c(OC/C(O)=C(\C#N)c2nc3ccccc3[nH]2)c1,1,-32*,0,2,-4
CN(C)c1ccc(/C=C/c2ccc3ccccc3n2)cc1,16,-5,38*,139*,2
CCc1ccccc1Oc1ccc(S(=O)(=O)N2CCN(C)CC2)cn1,40*,-13,0,6,-2
CC(C)CN(CC(C)C)S(=O)(=O)N1CCC(C(=O)NCc2cccnc2)CC1,7,21,-2,2,4
O=C(CCOc1ccccc1)Nc1ccccc1[N+](=O)[O-],1,12,0,1,1
CSc1ccc(CCNC(=O)c2sc3ncccc3c2-n2cccc2)cc1,-2,-2,0,16,0
NC(=O)NC(=O)COC(=O)c1cccc(S(=O)(=O)N2CCCCCC2)c1,3,-44*,0,1,-6
COCCNC(=O)c1cc(-c2ccccc2OC)on1,-2,12,0,1,-5
COc1ccc(Cc2noc(CN3CCN(c4ccc(Cl)cn4)CC3)n2)cc1OC,-6,-31*,-1,15,-4
COc1ccc(OCC(=O)NCCS(=O)(=O)N2CCN(c3cccc(Cl)c3)CC2)cc1,0,-7,0,6,-3
SMILES,TRHR PAM,D1 antag,TRHR ag,D1 agonist,D1 potentiator
CN(C)c1ccc(/C=C/c2ccncc2)cc1,1,4,19,14,-3
O=C(CSc1ncnc2ccccc12)c1cccs1,-5,-54*,-2,3,-6
CCc1cccc(-n2nnc(-c3nsc(NC(=O)c4cccs4)n3)c2C)c1,-3,-11,1,17,-2
O=C(CC1Sc2ccccc2NC1=O)c1ccc(Br)cc1 (centres undefined),3,-56*,0,0,-5
CCN(CC)C(=O)c1sc2c(c1C)c(=O)n(-c1ccc(C)c(C)c1)c(=O)n2CC(=O)Nc1ccc(F)cc1,-1,1,1,9,-1
COc1ccccc1OCCSc1nc2ccc([N+](=O)[O-])cc2s1,-5,-57*,0,3,-14
CSc1ccccc1NC(=O)c1ccncc1,2,2,0,1,2
CCn1c(COc2ccccc2C)nnc1SCc1nc2ccccc2c(=O)[nH]1,0,-30*,0,2,-3
C=Cc1ccc(CN2C(=O)N(c3cccc(Cl)c3)S(=O)(=O)c3ccccc32)cc1,0,-92*,1,3,-4
CC1CCN(c2ncnc3c2nnn3C)CC1,-3,nt,0,-2,2
COc1ccc(/C=C/C(=O)OCC(=O)c2ccc3c(c2)NC(=O)CO3)cc1,15,8,1,1,30*
Cn1c(=O)[nH]c(=O)c2c1nc(CN1CCN(c3ccccc3F)CC1)n2Cc1ccc(F)cc1,2,26,-1,-1,4
CCOc1ccc(-c2cc3nc(C4CCN(C(=O)OC(C)(C)C)CC4)c(C(=O)Nc4cccc(Cl)c4C)cn3n2)cc1,16,17,0,3,0
Cn1c(CNC(=O)c2ccccc2)nnc1SCC(=O)Nc1nccs1,-1,-7,0,2,-4
O=C1CN(C(=O)c2cccc(S(=O)(=O)N3CCCC3)c2)c2ccccc2N1,41*,14,0,1,-1
CCCC1(c2ccccc2)NC(=O)N(CC(=O)c2[nH]c(C)c(C(=O)OCC)c2C)C1=O (centres undefined),5,42,-1,39*,4
CC(=O)Oc1ccc(Cl)cc1/C=C/c1cc(OC(C)=O)c2ccccc2n1,0,-63*,-1,1,-13
COc1ccc(C(=O)Nc2ccccc2C(=O)OCc2cc(=O)n3c4c(sc3n2)CCCC4)cc1,1,2,1,-2,0
OC(CNC1CCCCC1)COCCOc1ccc(Br)cc1 (centres undefined),-1,-30*,0,48*,-1
CCCc1[nH]c(=O)c(C#N)c2c1COC(C)(C)C2,2,8,0,3,-3
COc1ccccc1OCCNC(=O)c1cccc(S(=O)(=O)N2CCN(C)CC2)c1,1,6,0,1,5
Nc1ccc(-c2c3ccc(=O)cc-3oc3cc(O)ccc23)cc1C(=O)O,22,-1,152*,245*,1
CCN(CC)C(=O)CSc1nnc(-c2cccs2)n1Cc1ccco1,-1,-32*,0,3,-6
O=S(=O)(c1ccccc1)N1CCN(S(=O)(=O)c2ccc3c(c2)OCCO3)CC1,-3,14,0,6,-6
